These results are taken from PubChem BioAssay AID1117288 (Broad Institute, 2014).

Potency and affinity values are given separately. Records with an inconclusive call do not appear. A call without a number means that no potency is given here. Calls of active or inactive are those of the source.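 The calls were made as follows: active = compound whose fitted half-inhibition dose sits at or below twice its top tested dose in every test run; inconclusive = test runs disagree, or every run is unclear; inactive = inactive in every test run.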

Sequence of Leucyl-cystinyl aminopeptidase (Mus musculus) (Q8C129 whole entry, looked up): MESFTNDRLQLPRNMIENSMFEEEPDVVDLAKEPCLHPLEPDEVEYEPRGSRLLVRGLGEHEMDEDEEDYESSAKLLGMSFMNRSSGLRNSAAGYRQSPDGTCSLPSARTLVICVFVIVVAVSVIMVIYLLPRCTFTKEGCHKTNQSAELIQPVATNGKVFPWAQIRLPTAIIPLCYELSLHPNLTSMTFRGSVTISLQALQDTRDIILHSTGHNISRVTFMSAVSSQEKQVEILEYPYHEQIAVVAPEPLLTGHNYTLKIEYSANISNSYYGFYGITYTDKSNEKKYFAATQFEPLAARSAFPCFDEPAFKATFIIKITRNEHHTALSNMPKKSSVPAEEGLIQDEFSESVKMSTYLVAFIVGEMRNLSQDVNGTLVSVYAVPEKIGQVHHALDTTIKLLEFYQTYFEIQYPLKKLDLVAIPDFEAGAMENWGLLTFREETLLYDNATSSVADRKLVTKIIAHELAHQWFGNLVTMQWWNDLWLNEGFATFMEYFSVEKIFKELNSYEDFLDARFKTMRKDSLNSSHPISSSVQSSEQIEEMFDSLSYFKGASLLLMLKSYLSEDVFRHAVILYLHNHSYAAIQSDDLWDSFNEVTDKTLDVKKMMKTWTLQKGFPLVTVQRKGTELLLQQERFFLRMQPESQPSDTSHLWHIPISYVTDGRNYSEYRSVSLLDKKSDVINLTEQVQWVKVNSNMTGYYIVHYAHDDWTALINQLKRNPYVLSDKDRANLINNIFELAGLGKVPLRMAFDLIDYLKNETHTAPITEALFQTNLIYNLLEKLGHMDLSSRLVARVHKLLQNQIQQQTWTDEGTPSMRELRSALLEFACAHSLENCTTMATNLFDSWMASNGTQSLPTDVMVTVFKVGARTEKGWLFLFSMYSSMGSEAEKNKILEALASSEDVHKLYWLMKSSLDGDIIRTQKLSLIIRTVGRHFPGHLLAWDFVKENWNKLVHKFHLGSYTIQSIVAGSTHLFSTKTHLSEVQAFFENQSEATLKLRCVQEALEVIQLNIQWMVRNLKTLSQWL

This experiment addresses Leucyl-cystinyl aminopeptidase (Mus musculus) (UniProt Q8C129). Description: IRAP enzyme inhibitors, dose response, selectivity assay for ERAP1 modulator project, biochemical, dry powder samples, set 3 (AID 1117288). The conditions noted are these: purified IRAP enzyme, Leu-AMC fluorescence, 1 h; series mostly up to 50 µM.
For `COc1ccc(C(=O)O)cc1S(=O)(=O)Nc1cc(C)ccc1N1CCCCC1`, the compound was called inactive.

On to `COc1ccc(C(=O)O)cc1S(=O)(=O)Nc1cc(F)ccc1N1CCCCC1`, for which the call was inactive.

Turning to `O=C(O)c1cccc(S(=O)(=O)Nc2cc(C(F)(F)F)ccc2N2CCCCC2)c1`, the outcome was inactive.

`COc1ccc(C(=O)O)cc1S(=O)(=O)Nc1cc(C(F)(F)F)ccc1N1CCOCC1`: the compound was called inactive.

In the case of `COc1ccc(C(=O)O)cc1S(=O)(=O)Nc1cc(C(F)(F)F)ccc1N1CCN(C)CC1`, the compound was called inactive.

As for `COc1ccc(C(=O)O)cc1S(=O)(=O)Nc1ccccc1N1CCCCC1`, the compound was classed as inactive.

Regarding `COc1ccc(C(=O)O)cc1S(=O)(=O)Nc1ccc(N2CCCCC2)cc1C(F)(F)F`, the result was inactive.

On to `Cc1ccc(C(=O)O)cc1S(=O)(=O)Nc1cc(C(F)(F)F)ccc1N1CCCCC1`, for which the outcome was inactive.

On to `COc1ccc(C(=O)O)cc1S(=O)(=O)N1CCN(c2ccc(C(F)(F)F)cc2N)CC1`, for which the call was inactive.

`O=C(O)c1ccc(Cl)c(S(=O)(=O)Nc2cc(C(F)(F)F)ccc2N2CCCCC2)c1`: the call was inactive.

Consider `COC(=O)c1ccc(OC)c(S(=O)(=O)Nc2cc(C(F)(F)F)ccc2N2CCCCC2)c1`, for which the compound was classed as inactive.

On to `COc1ccc(C(=O)O)cc1S(=O)(=O)Nc1cc(C(F)(F)F)ccc1N1CCCCC1`, for which the call was inactive.

With `COc1ccc(C(=O)O)cc1S(=O)(=O)Nc1cc(C(F)(F)F)ccc1N(C)C`, the outcome was inactive.

For the compound `COc1ccc(C(=O)O)cc1S(=O)(=O)N(C)c1cc(C(F)(F)F)ccc1N1CCCCC1`, the call was inactive.

On to `O=C(O)c1cc(F)cc(S(=O)(=O)Nc2cc(C(F)(F)F)ccc2N2CCCCC2)c1`, for which the compound was classed as inactive.

`O=C(O)c1ccc(Br)c(S(=O)(=O)Nc2cc(C(F)(F)F)ccc2N2CCCCC2)c1`: the compound was called inactive.

As for `COc1ccc(C(=O)O)cc1S(=O)(=O)Nc1cccc(N2CCCCC2)c1C(F)(F)F`, the compound was classed as inactive.

In the case of `Cc1ccc(S(=O)(=O)Nc2cc(C(F)(F)F)ccc2N2CCCCC2)cc1C(=O)O`, the result was inactive.
